Inconclusive results are not listed. Where a structure was tested more than once in an assay, its records may differ in their call. Active and inactive are the calls of the source. Rule for the calls, unless noted: active = hit-call score of the fitted dose curve at least 0.9, where 1 is the maximum; inactive = score below 0.9.
Legend:
[1] = ACEA_ER_80hr: ACEA Biosciences xCELLigence Real-Time Cell Analysis on Estrogen Receptor Agonism for Proliferation (AID 2282667; active = hit-call score of the fitted dose curve at least 0.9, where 1 is the maximum); settings: T47D proliferation, impedance (xCELLigence), 80 h
Summary of the method: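 T47D human breast cells were seeded on electrode plates, monitored overnight, then exposed continuously to compounds in eight-point 1:4 dilutions from 100 uM (max 0.5% DMSO). Impedance-based growth was read at 80 h, fitted upward relative to DMSO.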

[2] = ATG_CRE_CIS: Attagene CIS-FACTORIAL HepG2 Assay for human cAMP Responsive Element (CRE) binding protein 3 (AID 2282926); settings: HepG2 CRE cis-reporter, Attagene multiplexed mRNA; actives raise or lower the signal
Summary of the method: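 HepG2 cells transiently transfected with a multiplexed reporter library (CRE-driven unit among them) were dosed for 24 h. Reporter mRNA was quantified by RT-PCR, fluorescent labelling, HpaI digestion and capillary electrophoresis, with bidirectional fitting against DMSO baseline.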

[3] = molecular target: CCAAT/enhancer-binding protein beta (Homo sapiens) (UniProt P17676); assay: ATG_C_EBP_CIS: Attagene CIS-FACTORIAL HepG2 Assay for human CCAAT/Enhancer Binding Protein (C/EBP) beta (AID 2282927); settings: HepG2 Attagene cis-factorial transcription factor reporter; actives raise or lower the signal
CCAAT/enhancer-binding protein beta (Homo sapiens), sequence (P17676 whole entry, looked up): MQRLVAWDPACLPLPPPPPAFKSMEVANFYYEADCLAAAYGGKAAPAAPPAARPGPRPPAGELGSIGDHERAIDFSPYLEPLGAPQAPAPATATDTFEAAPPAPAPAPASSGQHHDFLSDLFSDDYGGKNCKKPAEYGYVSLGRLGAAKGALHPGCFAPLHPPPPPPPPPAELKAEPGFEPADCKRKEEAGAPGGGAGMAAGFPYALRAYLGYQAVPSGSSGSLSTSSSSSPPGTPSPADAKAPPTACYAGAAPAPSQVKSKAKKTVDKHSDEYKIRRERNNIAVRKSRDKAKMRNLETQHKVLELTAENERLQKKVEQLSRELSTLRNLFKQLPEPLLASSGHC
Summary of the method: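 Following a 24 h incubation with test chemical, transfected HepG2 cells yielded RNA whose reporter transcripts were quantified by RT-PCR and fluorescent capillary electrophoresis, with DMSO serving as baseline for bidirectional fitting.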

[4] = ATG_CMV_CIS: Attagene CIS-FACTORIAL HepG2 Assay for human CMV (Internal Marker) (AID 2282928); settings: HepG2 CMV promoter reporter, transcription factor profiling; actives raise or lower the signal;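 note: endpoint acts as a background internal control marker rather than a target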
Summary of the method: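 Cell system: HepG2, transiently transfected multiple reporter units under cis promoters. Exposure: 24 h. Detection: RT-PCR, FAM labeling, HpaI digestion, capillary electrophoresis. Analysis: bidirectional, DMSO baseline.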

[5] = ATG_DR4_LXR_CIS: Attagene CIS-FACTORIAL HepG2 Assay for human Liver X Receptor (LXR), DR4 submotif (AID 2282929); settings: HepG2 Attagene DR4 cis-reporter, mRNA transcription; actives raise or lower the signal
Summary of the method: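 Transiently transfected HepG2 liver cells; cis-regulated reporters; 24 h dosing. RT-PCR plus CE read-out of reporter mRNA. DMSO baseline, bidirectional curve fitting.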

[6] = molecular target: Aryl hydrocarbon receptor (Homo sapiens) (UniProt P35869); assay: ATG_Ahr_CIS: Attagene CIS-FACTORIAL HepG2 Assay for human Aryl Hydrocarbon Receptor (Ahr) (AID 2282930); settings: HepG2 AhR cis-factorial reporter transcription; actives raise or lower the signal
Aryl hydrocarbon receptor (Homo sapiens), sequence (P35869 whole entry, looked up): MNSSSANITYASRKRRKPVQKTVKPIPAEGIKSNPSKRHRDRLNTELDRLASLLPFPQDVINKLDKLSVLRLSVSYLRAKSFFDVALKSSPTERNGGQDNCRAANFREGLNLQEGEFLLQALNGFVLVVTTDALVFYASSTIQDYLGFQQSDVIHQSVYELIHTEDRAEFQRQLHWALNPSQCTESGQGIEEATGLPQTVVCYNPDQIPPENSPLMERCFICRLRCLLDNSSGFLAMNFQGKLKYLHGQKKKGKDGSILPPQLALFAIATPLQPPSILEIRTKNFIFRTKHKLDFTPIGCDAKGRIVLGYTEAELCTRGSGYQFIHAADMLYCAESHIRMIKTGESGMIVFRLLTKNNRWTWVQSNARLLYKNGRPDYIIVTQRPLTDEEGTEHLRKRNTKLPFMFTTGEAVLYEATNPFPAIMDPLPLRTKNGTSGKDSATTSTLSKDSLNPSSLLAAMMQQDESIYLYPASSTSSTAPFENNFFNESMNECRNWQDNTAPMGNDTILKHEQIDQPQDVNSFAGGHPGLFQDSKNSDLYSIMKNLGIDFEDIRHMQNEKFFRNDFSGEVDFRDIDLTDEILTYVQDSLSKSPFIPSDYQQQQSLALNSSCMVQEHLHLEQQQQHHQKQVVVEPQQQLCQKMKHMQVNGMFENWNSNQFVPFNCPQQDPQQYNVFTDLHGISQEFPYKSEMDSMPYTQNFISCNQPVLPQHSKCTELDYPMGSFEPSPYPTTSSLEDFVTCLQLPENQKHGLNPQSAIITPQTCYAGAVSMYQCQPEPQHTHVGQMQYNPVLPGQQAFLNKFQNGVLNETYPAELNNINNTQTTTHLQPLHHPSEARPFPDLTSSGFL
Summary of the method: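 Values derive from bidirectional fitting against DMSO negative control. Underlying signal: cis-element reporter mRNA in transiently transfected HepG2, harvested 24 h post-dose and measured by RT-PCR plus capillary electrophoresis.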

[7] = ATG_AP_1_CIS: Attagene CIS-FACTORIAL HepG2 Assay for human Activator Protein 1 (AP-1) (AID 2282931); settings: HepG2 Attagene cis-factorial AP-1 reporter mRNA; actives raise or lower the signal
Summary of the method: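 We transfected HepG2 cells transiently with a set of cis-regulated reporter transcription units, dosed them for 24 h, and quantified reporter mRNA via RT-PCR and capillary electrophoresis, scoring gain or loss of signal relative to DMSO.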

[8] = ATG_AP_2_CIS: Attagene CIS-FACTORIAL HepG2 Assay for human Activator Protein 2 (AP-2) (AID 2282932); settings: HepG2 AP-2 cis-reporter, Attagene transcription factor profiling; actives raise or lower the signal
Summary of the method: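 HepG2 cells were transiently transfected with multiple cis-promoter reporter transcription units and dosed for 24 h. Reporter mRNA was measured by RT-PCR with capillary electrophoresis fluorescence; bidirectional fits relative to DMSO baseline.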

[9] = ATG_BRE_CIS: Attagene CIS-FACTORIAL HepG2 Assay for human Bone Morphogenetic Protein (BMP) Response Element (BRE) (AID 2282933); settings: HepG2 BMP response element reporter, Attagene transcription factor profiling; actives raise or lower the signal
Summary of the method: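 A HepG2 multiplex reporter system measured inducible reporter mRNA 24 h post-dosing. Detection: RT-PCR, 6-FAM primer extension, HpaI digestion, capillary electrophoresis. Activity fitted bidirectionally relative to DMSO.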

[10] = molecular target: Retinoic acid receptor alpha (Homo sapiens) (UniProt P10276); assay: ATG_DR5_RAR_CIS: Attagene CIS-FACTORIAL HepG2 Assay for human Retinoic Acid Receptor Alpha (RARE), DR5 submotif (AID 2282934); settings: HepG2 Attagene cis-factorial RARE DR5 reporter, mRNA; actives raise or lower the signal
Retinoic acid receptor alpha (Homo sapiens), sequence (P10276 whole entry, looked up): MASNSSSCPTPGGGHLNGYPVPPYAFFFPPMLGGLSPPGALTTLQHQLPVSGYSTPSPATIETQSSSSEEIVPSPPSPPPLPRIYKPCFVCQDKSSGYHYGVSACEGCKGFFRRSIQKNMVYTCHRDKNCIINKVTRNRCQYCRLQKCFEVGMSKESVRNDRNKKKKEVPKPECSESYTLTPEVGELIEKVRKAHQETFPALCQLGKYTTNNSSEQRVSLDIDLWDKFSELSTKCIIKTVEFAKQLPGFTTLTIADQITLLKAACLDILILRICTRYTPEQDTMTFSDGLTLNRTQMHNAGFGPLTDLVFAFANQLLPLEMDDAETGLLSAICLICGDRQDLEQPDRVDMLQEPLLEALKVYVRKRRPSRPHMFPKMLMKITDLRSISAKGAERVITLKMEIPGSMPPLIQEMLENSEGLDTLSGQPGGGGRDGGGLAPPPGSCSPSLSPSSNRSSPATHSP
Summary of the method: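 Endpoint fitted in both directions relative to DMSO as negative control. It reflects DR5 cis-element reporter mRNA induction in transiently transfected HepG2 cells, measured 24 h after dosing through RT-PCR and fluorescent capillary electrophoresis.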

Structure (SMILES)	outcome [1]	outcome [2]	outcome [3]	AC50 [4]	AC50 [5]	outcome [6]	outcome [7]	AC50 [8]	outcome [9]	outcome [10]	outcome [5]	outcome [8]	outcome [4]	AC50 [2]	AC50 [1]	AC50 [7]	AC50 [6]	AC50 [9]
CCCCCCCCCCCCCCCC[N+](C)(C)Cc1ccccc1	inactive	inactive	inactive	44.8 µM (active)	24.9 µM (active)	inactive	inactive	51.9 µM (active)	inactive	inactive								
Oc1ccc(Nc2ccccc2)cc1	inactive	inactive	inactive	41.8 µM (active)		inactive	inactive		inactive	inactive	inactive	inactive						
Cc1cc(C)cc(O)c1	inactive	inactive	inactive			inactive	inactive		inactive	inactive	inactive	inactive	inactive					
OCCCC(F)(F)C(F)(F)C(F)(F)C(F)(F)C(F)(F)C(F)(F)C(F)(F)F	inactive	inactive	inactive		35.6 µM (active)		inactive	75.5 µM (active)	inactive	inactive	inactive	inactive		51.4 µM (active)				
O=C(O)C(F)(F)C(F)(F)C(F)(F)C(F)(F)C(F)(F)C(F)(F)C(F)(F)C(F)(F)C(F)(F)C(F)F		inactive	inactive			inactive			inactive	inactive	inactive	inactive	inactive		18.8 µM (active)	26.6 µM (active)		
NC(=O)C(F)(F)C(F)(F)C(F)(F)C(F)(F)F	inactive	inactive	inactive			inactive	inactive		inactive	inactive	inactive	inactive	inactive					
OCC(F)(F)C(F)(F)C(F)(F)F	inactive	inactive	inactive			inactive	inactive		inactive	inactive	inactive	inactive	inactive					
CC(Cc1ccc(O)c(O)c1)C(C)Cc1ccc(O)c(O)c1 (stereo not given)	inactive		inactive			inactive	inactive		inactive	inactive	inactive	inactive	inactive	22.9 µM (active)				
O=C(O)C(F)(F)C(F)(F)C(F)F	inactive	inactive	inactive			inactive	inactive		inactive	inactive	inactive	inactive	inactive					
O=S(=O)(OCCOC(F)(F)F)C(F)(F)F	inactive	inactive	inactive			inactive	inactive		inactive	inactive	inactive	inactive	inactive				101 µM (active)	
CCN(CC)c1ccc2c(C)cc(=O)oc2c1	inactive		inactive	26.5 µM (active)		inactive	inactive			inactive	inactive	inactive		30.7 µM (active)				143 µM (active)
CC(C)OC(=O)c1ccccc1C(=O)OC(C)C	inactive	inactive	inactive			inactive	inactive		inactive	inactive	inactive	inactive	inactive					
C=C(C)C(=O)OCC(F)(F)C(F)(F)C(F)(F)C(F)(F)C(F)(F)C(F)(F)C(F)(F)F	inactive	inactive	inactive				inactive		inactive	inactive	inactive	inactive	inactive					
O=S(=O)(OCC(F)F)C(F)(F)F	inactive	inactive	inactive				inactive		inactive	inactive	inactive	inactive	inactive					
Nc1cc(Cl)c(N)c(Cl)c1		inactive	inactive				inactive		inactive	inactive	inactive	inactive	inactive		13.5 µM (active)			
Cc1ccc(S(=O)(=O)OCC(F)(F)C(F)(F)C(F)(F)C(F)(F)C(F)(F)C(F)F)cc1	inactive	inactive	inactive			inactive	inactive		inactive	inactive	inactive	inactive	inactive					
Nc1ccc([N+](=O)[O-])cc1O	inactive	inactive	inactive				inactive		inactive	inactive	inactive	inactive	inactive				25.5 µM (active)	
FC(F)(F)C(F)(F)C(F)(F)C(F)(F)C(F)(F)C(F)(F)C(F)(F)C(F)(F)F	inactive	inactive	inactive				inactive		inactive	inactive	inactive	inactive	inactive					
O=C(CC(=O)C(F)(F)C(F)(F)F)C(F)(F)F	inactive	inactive	inactive			inactive	inactive		inactive	inactive	inactive	inactive				150 µM (active)		
CC(CCl)OP(=O)(OC(C)CCl)OC(C)CCl (stereo not given)	inactive	inactive	inactive				inactive		inactive	inactive	inactive	inactive	inactive					
O=C(O)C(F)(F)C(F)(F)C(F)(F)F	inactive	inactive	inactive				inactive		inactive	inactive	inactive	inactive	inactive					
CNC(=S)NC	inactive	inactive	inactive				inactive		inactive	inactive	inactive	inactive	inactive					
